The structures appear in SMILES notation. The source made the active and inactive calls. Calls come from the whole dose curve; as a rule, active = well fitted curve in the direction sought with a large enough effect in the repeat runs; inconclusive = weak or mixed curves; inactive = flat fitted curve, though single readings scatter.
% is set by controls: 0 for no effect and ±100 for the full control effect.

The experiment can be described thus: qHTS assay to test for compound auto fluorescence at 535 nm (green) in HEK293 cells (AID 720680). Particulars: green autofluorescence 485/535 nm; series mostly up to 91.3 µM; fluorescence, % of fluorescein: at the top concentration. An excerpt: U.S. Tox21 Program National Center for Advancing Translational Sciences [NCATS] NIH Chemical Genomics Center [NCGC] U.S. Environmental Protection Agency [EPA] National Institutes of Environmental Health Sciences [NIEHS] National Toxicology Program [NTP] U.S. Food and Drug Administration [FDA] Tox21 Assay Overview: Compound auto fluorescence often interferes with screening of the compound library against various biological targets and signaling pathways. Some of these compounds may have fluorophoric properties. Such properties may interfere with the assay outputs resulting in false positives and/or negatives. To decrease such complications and ensure the compound activities are relevant in terms of biological response, the Tox21 10K compound library was screened for auto fluorescence. From the fluorophores used as reporter signals in our screening assays, the auto fluorescence equivalencies of compounds against three fluorophores have been evaluated: Triamterene, Fluorescein and Rose Bengal sodium for blue, green and red fluorescence, respectively. The fluorescence intensities were measured using Excitation/Emission wavelengths at 405/460nm, 485/535nm and 540/590nm for blue, green and red labels, respectively. This assay includes the green fluorescence data.
Tox21 Assay Protocol Summary: 2,000 HEK293 cells in 5 uL of culture medium containing 10% dialyzed FBS per well were dispensed into black wall/clear bottom 1536-well plates using a Multidrop Combi Dispenser (Thermo Scientific). The assay plates were incubated for 4-5 hr at 37C to allow cell attachment to the well bottom, followed by the transfer of 23 nL compound or DMSO vehicle by a pintool work station (Kalypsys, San Diego, CA). After the assay plates were incubated overnight at 37C and 5% CO2, fluorescence intensities in the assay plates were measured by an Envision (PerkinElmer, Shelton, CT) plate reader using three labels for measuring blue, green and red fluorescence at […] 460, 535 and 590nm respectively.
(Quantitative high-throughput screening tests each substance at several concentrations.)
Take `CCCC[N+](=O)[O-]`: the “fluorescence, % of fluorescein” value was -0.0534% (inactive).
Regarding `COc1ccc(C=O)cc1O`, the “fluorescence, % of fluorescein” value is -0.0077% (inactive).
The same measure, in the same setting: under `CON(C)C(=O)Nc1ccc(Br)c(Cl)c1` stands 0.162% (inactive); under `O=C(Cl)OCc1ccccc1`, 0.0523% (inactive).
The same measure, in the same setting: under `CCC1(CC)C(=O)C=CNC1=O` stands -0.118% [at 46 µM] (inactive); under `O=C(Cl)/C=C/C(=O)Cl`, 0.206% [at 95.7 µM] (inactive); under `CC(O)CCl` (stereo not given), 0.0414% (inactive).
`CCC(C(N)=O)N1CCCC1=O` (stereo not given): the “fluorescence, % of fluorescein” value is -0.101% [at 46 µM] (inactive).
The same measure, in the same setting: under `N#CC(Br)(Br)C(N)=O` stands -0.0109% (inactive).
With `Brc1c(Br)c(Br)c(Br)c(Br)c1Br`, the fluorescence, % of fluorescein is -0.0363% [at 3.72 µM] (inactive).
Still for that read-out and setting: the same measure for `CCCCCCC1CCOC1=O` (stereo not given): 0.0133% (inactive).
Take `C[C@H](N)C(=O)c1ccccc1`: the outcome was inactive.
Still for that read-out and setting: under `C[C@H]1CCCC(=O)CCC/C=C/c2cc(O)cc(O)c2C(=O)O1` stands “inactive”.
Turning to `CN(CCO)CCO`, the “fluorescence, % of fluorescein” value is 0.0147% [at 95.7 µM] (inactive).
For the compound `CCOC(=O)c1ncn2c1CN(C)C(=O)c1c(I)cccc1-2`, the “fluorescence, % of fluorescein” value is -0.305% [at 46 µM] (inactive).
Turning to `ClC(Cl)(Cl)Cl`, the compound was called inactive.
In the case of `[O-][Br+2]([O-])O`, the “fluorescence, % of fluorescein” value is -0.103% [at 46 µM] (inactive).
The same measure, in the same setting: the same measure for `CCOP(=S)(OCC)Oc1ccc(Cl)cc1Cl`: 0.0447% (inactive); for `CCOC(=O)Nc1cccc(OC(=O)Nc2ccccc2)c1`: 0.0602% (inactive); for `CNC(=O)Oc1ccccc1C(C)C`: 0.0331% (inactive).
Same read-out and setting: the same measure for `CCN(CC)C1CCCCC1`: 0.0535% (inactive); for `c1ccc2c(c1)CCNC2`: 0.123% [at 95.7 µM] (inactive); for `N[C@@H]1C[C@H]1c1ccccc1`: -0.0072% [at 46 µM] (inactive).
On the same count and under the same terms, under `CC(Cc1ccccc1)NCCn1cnc2c1c(=O)n(C)c(=O)n2C` (stereo not given) stands -0.215% (inactive); under `O=C/C=C/c1ccco1`, -0.01% (inactive); under `ClCCCCl`, -0.0778% [at 95.7 µM] (inactive).
As for `CC1NCCOC1c1ccccc1` (stereo not given), the “fluorescence, % of fluorescein” value is -0.0135% [at 46 µM] (inactive).
Regarding `Oc1ccc2c3c1O[C@H]1[C@@H](O)C=C[C@H]4[C@@H](C2)NCC[C@@]341`, the “fluorescence, % of fluorescein” value was -0.0544% [at 95.7 µM] (inactive).
Still for that read-out and setting: the same measure for `C[N+]1(C)CCCCC1`: 0.169% (inactive); for `CCNc1nc(NCC)nc(SC)n1`: -0.0148% (inactive); for `CCOC(=O)CCl`: 0.106% (inactive).
Still for that read-out and setting: under `CC[C@H](O)C(C[C@H](C)N(C)C)(c1ccccc1)c1ccccc1` stands 0.04% [at 95.7 µM] (inactive).
The same measure, in the same setting: under `BrCc1ccc(Br)cc1` stands 0.0233% (inactive); under `CCC1(c2ccccc2)CCC(=O)NC1=O` (stereo not given), 0.102% [at 46 µM] (inactive).
On to `CC(C)c1ccc(O)cc1`, for which the “fluorescence, % of fluorescein” value was 0.0087% (inactive).
Still for that read-out and setting: under `CS(=O)(=O)Cl` stands -0.0502% [at 95.7 µM] (inactive); under `COc1cc(CC(C)N)cc(OC)c1OC` (stereo not given), 0.131% [at 95.7 µM] (inactive).
Regarding `CC(C)(C)c1cc(O)ccc1O`, the outcome was inactive.
Regarding `CCN(CC)CCOC(=O)C(O)(c1ccccc1)c1ccccc1`, the “fluorescence, % of fluorescein” value was -0.068% [at 46 µM] (inactive).
Regarding `CCN[C@@H](C)Cc1cccc(C(F)(F)F)c1`, the “fluorescence, % of fluorescein” value is -0.0418% (inactive).

The values are drawn from PubChem BioAssay (Tox21).
